The source of these data is PubChem BioAssay (Tox21).

Records with an inconclusive call do not appear. Values without a mark were called inactive. Activity calls are given as the source filed them. Unless noted, the call rests on the fitted dose curve; in most records, active means well fitted curve in the direction sought with a large enough effect in the repeat runs; inconclusive means weak or mixed curves; inactive means no such curve, though single readings can be large; an effect the other way counts as inactive or inconclusive.

Assay [1] concerns the target Retinoic acid receptor RXR-alpha (Homo sapiens) (UniProt P19793). Put plainly: qHTS assay to identify small molecule agonists of the RXR signaling pathway (AID 1159527; calls by dose curve; further: nearly all actives have a fitted effect of over 35% in size). The method, boiled down: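 Beta-lactamase reporter assay, agonist format. Engineered HEK 293T line, charcoal-stripped FBS at 2%, overnight (16 hr) exposure, fluorescence at 460 and 530 nm after 405 nm excitation.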
For orientation: In qHTS, concentration-response curves come from the screen itself.

A short description of assay [2]: qHTS assay to identify small molecule agonists of the RXR signaling pathway - cell viability counter screen (AID 1159529).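 Further: HEK 293T cells carrying an RXR-alpha UAS beta-lactamase reporter; nearly all actives have a fitted effect of over 50% in size.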 The method, boiled down:
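Same-well viability check after the LiveBLAzer FRET read: CellTiter-Glo added, luminescence measured after 30 min at room temperature. Reporter HEK 293T cells had been treated with compounds for 16 hr following a 5 hr preincubation.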

Assay [3] in a line: qHTS assay to identify small molecule antagonists of the retinoid acid receptor (RAR) signaling pathway - cell viability counter screen (AID 1159551). Further: nearly all actives have a fitted effect of over 35% in size. The procedure, abridged: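 ATP-based viability, C3RL4 cells, 6 h at 37 C with 1 uM final retinol co-added after compound; luminescence read 30 min post CellTiter-Glo, RT.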
Assay [4] can be described thus: qHTS assay to identify small molecule antagonists of the retinoic acid receptor (RAR) signaling pathway (AID 1159552; further: nearly all actives have a fitted effect of over 50% in size). The procedure, abridged:
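Readout: luciferase luminescence, 30 min post-reagent at RT. Setup: C3RL4 RARE reporter cells, compounds plus retinol 1 uM final, 6 hr incubation at 37 C and 5% CO2.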

Assay [5] is described as follows: qHTS assay to identify small molecule agonists of the retinoic acid receptor (RAR) signaling pathway (AID 1159553). To be noted: C3RL4 RARE luciferase reporter, agonist, 6 h; activation: at 73.3 µM (top of the series). The method, boiled down: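 Quantitative high-throughput format: the Tox21 10K library was tested on C3RL4 RARE-luciferase cells for 6 hr at 37 C and 5% CO2, with luminescence measured after a 30 min room-temperature reagent step.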

A short description of assay [6]: qHTS assay to identify small molecule antagonists of the estrogen related receptor (ERR) signaling pathway from Tox21 library - cell viability counter screen (AID 1224834). Further: nearly all actives have a fitted effect of over 30% in size. The procedure, abridged: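 Compounds in DMSO were pinned onto ERR cells that had been incubated for 6 h, and the plates were held at 37 C for 17.5 h. CellTiter-Fluor reagent was then added and fluorescence was measured after 30 min.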

Assay [7] deals with Luciferin 4-monooxygenase (Photinus pyralis) (UniProt P08659). Kind of assay: qHTS assay to identify small molecule inhibitors of firefly luciferase (AID 1224835). Further: nearly all actives have a fitted effect of over 25% in size. Further: potency means the concentration at half of the fitted maximal effect. The procedure, abridged:
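Biochemical qHTS: compounds run as interplate titrations against purified firefly enzyme, with D-luciferin and ATP each at its KM concentration. Light output recorded by CCD imaging.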

Assay [8] in a line: qHTS assay to identify small molecule agonists of the constitutive androstane receptor (CAR) signaling pathway - cell viability counter screen (AID 1224836). Further: nearly all actives have a fitted effect of over 45% in size. The method, boiled down:
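Compound titrations (15 concentrations) went onto HepG2-CYP2B6-hCAR cells 4 h after seeding, alongside PK11195 at a final 0.75 uM; a 23 h, 37 C/5% CO2 incubation preceded CellTiter-Fluor viability measurement.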

A short description of assay [9]: qHTS assay to identify small molecule antagonists of the constitutive androstane receptor (CAR) signaling pathway - cell viability counter screen (AID 1224837). Further: nearly all actives have a fitted effect of over 45% in size. The method, boiled down: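 Cells are seeded, rested 4 hr at 37 C/5% CO2, dosed with compound (15-point series) and 50 nM CITCO, incubated a further 23 hr, and then CellTiter-Fluor reagent is added before fluorescence is read. The line is HepG2 with stable hCAR and CYP2B6-2.2kb.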

Assay [10] in a line: qHTS assay to identify small molecule antagonists of the estrogen related receptor signaling pathway with the pleiotropic PPARgamma coactivator (PGC) from Tox21 10K library - cell viability counter screen (AID 1224840; active means well fitted cell-killing curve with a large enough effect in the repeat runs, not every such curve was filed as active; further: nearly all actives have a fitted effect of over 40% in size). The procedure, abridged:
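Cell viability is measured by CellTiter-Fluor fluorescence in PGC/ERR cells that receive compounds after a 6-hour attachment period and are then incubated 17.5 hours at 37 C.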

Assay [11] in a line: qHTS assay to identify small molecule antagonists of the estrogen related receptor signaling pathway with the pleiotropic PPARgamma coactivator (PGC) from Tox21 10K library (AID 1224841; call rule not given here; further: actives are mostly falling curves and most rising ones were filed inactive; nearly all actives have a fitted effect of over 50% in size). The procedure, abridged: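 Cells stably carrying the PGC/ERR reporter, seeded at 2,000 per well, received pin-transferred compounds 6 h post-plating. Exposure lasted 18 h at 37 C. Signal: One-Glo luminescence.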

Assay [12] can be described thus: qHTS assay to identify small molecule agonists of the estrogen related receptor signaling pathway with the pleiotropic PPARgamma coactivator (PGC) from Tox21 10K library (AID 1224842). Further: nearly all actives have a fitted effect of over 15% in size. The procedure, abridged: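 PGC/ERR reporter cell line, 2,000 cells per well, incubated 6 h at 37 C before 23 nL compound in DMSO was added. After 18 h at 37 C, One-Glo luminescence read following 30 min at room temperature.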

Assay [13] deals with Thyrotropin receptor (Homo sapiens) (UniProt P16473). Kind of assay: qHTS assay to identify small molecule agonists of the thyroid stimulating hormone receptor (TSHR) signaling pathway (AID 1224843; calls by dose curve; further: nearly all actives have a fitted effect of over 45% in size). The procedure, abridged: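 HEK293/TSHR, 800 cells/well; cpd 30 min RT; add cAMP-d2 + anti-cAMP-cryptate, 1 h RT; fluorescence read on plate reader. 15-pt titration, n=3.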
The nature of assay [14]: qHTS assay to identify small molecule agonists of the hypoxia (HIF-1) signaling pathway - cell viability counter screen (AID 1224844; calls by dose curve; further: nearly all actives have a fitted effect of over 50% in size). The method, boiled down: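 Viability counter screen: HRE-bla ME-180 cells plated 5 hrs before compound addition, treated 17 hrs at 37C and 5% CO2, then CellTiter-Glo added after the FRET reporter read; luminescence after 30 min.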
Assay [15] in a line: qHTS assay to identify small molecule agonists of H2AX (AID 1224845; active means well fitted activation curve with a large enough effect in the signal ratio in the repeat runs, not every such curve was filed as active; the % refers to the signal ratio). The method, boiled down: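 Wild-type CHO-K1 cells, plated overnight, exposed 3hr at 37C to 15 concentrations (0.76% DMSO final). Lysed, then HTRF anti-pH2AX (S139) cryptate and anti-H2AX-d2 antibodies, 24 hr room temperature; 665/620 nm emission read.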
Assay [16] is described as follows: qHTS assay to identify small molecule antagonists of the estrogen related receptor (ERR) signaling pathway from Tox21 library (AID 1224848). Further: nearly all actives have a fitted effect of over 50% in size. The procedure, abridged: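 Compounds dissolved in DMSO are pin-transferred onto ERR reporter cells (2,000 per well) that have settled for 6 h at 37 C. Plates then incubate 18 h at 37 C before ONE-Glo luciferase reagent and a luminescence read 30 min later.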

Assay [17] has as its target Nuclear receptor subfamily 1 group I member 3 (Homo sapiens) (UniProt Q14994). Kind of assay: qHTS assay to identify small molecule agonists of the constitutive androstane receptor (CAR) signaling pathway (AID 1224839).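 Further: HepG2 cells stably carrying human CAR and a CYP2B6 luciferase reporter; nearly all actives have a fitted effect of over 15% in size.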 The procedure, abridged:
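In this screen, CAR-driven CYP2B6 promoter activity is measured by luminescence in HepG2-CYP2B6-hCAR cells after 24 h with test compounds and 0.75 uM PK11195 (final concentration).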

Assay [18] can be described thus: qHTS assay to identify small molecule agonists of the hypoxia (HIF-1) signaling pathway (AID 1224846; active means well fitted activation curve with a large enough effect in the signal ratio in the repeat runs, not every such curve was filed as active; the % refers to the signal ratio). The procedure, abridged:
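Agonist mode reporter screen. ME-180 cells stably expressing bla under HRE control received test compounds in DMSO for 17 hrs (37C, 5% CO2), and beta-lactamase activity was then detected with the CCF4-AM FRET substrate.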

The target of assay [19] is Nuclear receptor subfamily 1 group I member 3 (Homo sapiens) (UniProt Q14994). Kind of assay: qHTS assay to identify small molecule antagonists of the constitutive androstane receptor (CAR) signaling pathway (AID 1224838).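 Further: HepG2 cells stably expressing hCAR with CYP2B6 luciferase reporter stimulated by CITCO; nearly all actives have a fitted effect of over 40% in size.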 The method, boiled down: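 Luminescence from a CYP2B6-2.2kb promoter reporter in hCAR-expressing HepG2 cells reflects CAR signaling. Cells received compounds at 15 concentrations and 50 nM CITCO (final), then incubated 24 h at 37 C/5% CO2.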

Assay [20] is described as follows: qHTS assay to identify small molecule agonists of H2AX - cell viability counter screen (AID 1224847; calls by dose curve; further: top concentration of the series differs between compounds; nearly all actives have a fitted effect of over 30% in size). The procedure, abridged:
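Read-out: CellTiter-Glo luminescence, 30 min RT. Cells: wild-type CHO-K1, 1000/well, 10% FBS, plated overnight at 37C. Treatment: 15 concentrations, 3 hr, 37C, 0.76% DMSO.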
On the % scale 0 is the no-effect control and ±100 the full control effect.

Luciferin 4-monooxygenase (Photinus pyralis), sequence (P08659 whole entry, looked up): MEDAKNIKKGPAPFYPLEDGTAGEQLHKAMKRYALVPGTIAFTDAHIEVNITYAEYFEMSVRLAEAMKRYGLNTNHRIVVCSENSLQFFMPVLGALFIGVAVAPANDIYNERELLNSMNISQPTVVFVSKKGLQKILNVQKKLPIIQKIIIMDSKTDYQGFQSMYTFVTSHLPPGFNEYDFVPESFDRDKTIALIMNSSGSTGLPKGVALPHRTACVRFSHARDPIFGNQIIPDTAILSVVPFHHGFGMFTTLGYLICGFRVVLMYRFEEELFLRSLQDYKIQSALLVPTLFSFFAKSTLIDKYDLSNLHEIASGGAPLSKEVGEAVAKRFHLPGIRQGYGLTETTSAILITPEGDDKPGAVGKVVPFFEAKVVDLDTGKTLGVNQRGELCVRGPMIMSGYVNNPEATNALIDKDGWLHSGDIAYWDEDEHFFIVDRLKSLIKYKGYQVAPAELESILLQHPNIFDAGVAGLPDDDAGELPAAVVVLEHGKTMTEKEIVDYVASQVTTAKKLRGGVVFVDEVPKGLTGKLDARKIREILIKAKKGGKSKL
Nuclear receptor subfamily 1 group I member 3 (Homo sapiens), sequence (Q14994 whole entry, looked up): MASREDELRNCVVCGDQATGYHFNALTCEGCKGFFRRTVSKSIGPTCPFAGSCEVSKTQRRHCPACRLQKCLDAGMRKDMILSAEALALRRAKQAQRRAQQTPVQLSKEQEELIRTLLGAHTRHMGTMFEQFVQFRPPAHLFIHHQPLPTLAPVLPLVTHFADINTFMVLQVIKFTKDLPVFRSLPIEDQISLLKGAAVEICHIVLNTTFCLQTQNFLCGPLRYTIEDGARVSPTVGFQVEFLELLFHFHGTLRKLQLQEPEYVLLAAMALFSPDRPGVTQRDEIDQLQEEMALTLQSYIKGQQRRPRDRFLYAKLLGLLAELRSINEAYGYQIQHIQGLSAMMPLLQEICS
Thyrotropin receptor (Homo sapiens), sequence (P16473 whole entry, looked up): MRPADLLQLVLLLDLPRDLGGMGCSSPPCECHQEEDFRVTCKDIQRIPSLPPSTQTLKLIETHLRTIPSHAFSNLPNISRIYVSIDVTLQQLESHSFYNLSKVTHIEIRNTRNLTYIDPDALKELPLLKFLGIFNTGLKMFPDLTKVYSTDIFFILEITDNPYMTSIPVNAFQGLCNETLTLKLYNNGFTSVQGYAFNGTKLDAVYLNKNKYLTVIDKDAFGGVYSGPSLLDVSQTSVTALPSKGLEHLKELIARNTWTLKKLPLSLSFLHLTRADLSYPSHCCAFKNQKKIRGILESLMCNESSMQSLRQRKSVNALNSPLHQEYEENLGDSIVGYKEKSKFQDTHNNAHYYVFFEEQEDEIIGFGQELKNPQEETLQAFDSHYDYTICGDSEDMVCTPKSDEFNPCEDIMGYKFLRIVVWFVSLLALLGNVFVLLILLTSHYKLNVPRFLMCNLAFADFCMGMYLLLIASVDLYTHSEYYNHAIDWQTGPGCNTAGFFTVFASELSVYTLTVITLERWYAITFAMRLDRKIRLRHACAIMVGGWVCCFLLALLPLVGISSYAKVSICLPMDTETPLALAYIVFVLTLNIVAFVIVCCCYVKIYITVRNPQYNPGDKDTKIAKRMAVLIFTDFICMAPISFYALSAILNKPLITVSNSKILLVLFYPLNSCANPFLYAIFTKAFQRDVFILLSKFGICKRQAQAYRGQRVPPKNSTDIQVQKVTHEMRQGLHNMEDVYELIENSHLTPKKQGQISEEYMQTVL
Retinoic acid receptor RXR-alpha (Homo sapiens), sequence (P19793 whole entry, looked up): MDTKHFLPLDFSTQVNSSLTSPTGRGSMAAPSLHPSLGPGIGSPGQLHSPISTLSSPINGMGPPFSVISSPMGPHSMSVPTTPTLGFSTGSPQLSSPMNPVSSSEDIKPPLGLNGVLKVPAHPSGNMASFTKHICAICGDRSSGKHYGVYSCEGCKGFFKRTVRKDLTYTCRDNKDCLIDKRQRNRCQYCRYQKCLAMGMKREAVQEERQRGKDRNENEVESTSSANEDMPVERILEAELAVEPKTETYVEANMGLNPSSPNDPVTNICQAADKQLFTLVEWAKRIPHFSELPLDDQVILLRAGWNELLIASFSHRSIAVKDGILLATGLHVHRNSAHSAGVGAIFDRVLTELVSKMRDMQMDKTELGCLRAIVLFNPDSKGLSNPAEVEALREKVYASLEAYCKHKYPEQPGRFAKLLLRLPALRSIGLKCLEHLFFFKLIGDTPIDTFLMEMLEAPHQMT

Turning to `COc1ccc(NS(=O)(=O)c2ccc(N)cc2)nn1`, the Potency result in assay [1], in assay [4], in assay [5], in assay [6], in assay [7] and in assay [9] was “inactive” each time. Also, the Potency result in [11] and in assay [16] was “inactive” each time. The result in assay [2], in [3], in assay [8], in assay [10], in assay [12] and in assay [13] was inactive. The molecule was called inactive in assay [14] and in [15].

`C/C=C(\C)C(=O)OCC/C=C\CC`: the Potency entry in assay [1], in [4], in [5], in assay [6], in assay [9] and in [17] was “inactive” each time. The molecule was called inactive in assay [2], in [3], in assay [8], in assay [10], in [13] and in assay [14]. Moreover, the result in [15] and in assay [18] was inactive. For the same molecule, in [7], the Potency was 35.6 µM (active).

Regarding `CC(=O)OCC(=O)[C@@]1(O)[C@H](OC(C)=O)C[C@H]2[C@@H]3CCC4=CC(=O)C=C[C@]4(C)[C@@]3(F)[C@@H](O)C[C@@]21C`, the Potency result in assay [1], in assay [4], in assay [5], in assay [6], in assay [7] and in [9] was “inactive” each time. For the same molecule, the Potency result in assay [19], in assay [17] and in [20] was “inactive” each time. Also, the outcome in [2], in assay [3], in assay [8], in assay [10], in [14] and in assay [15] was inactive. Besides, the result in assay [18] was inactive.

On to `O=C(O)/C=C/c1ccccc1`, for which the Potency entry in [1], in assay [4], in assay [5], in [6], in [7] and in [9] was “inactive” in each case. For the same molecule, the Potency entry in assay [16] is “inactive”. The outcome in assay [2], in assay [3], in assay [8], in [10], in [12] and in assay [13] was inactive. The molecule was classed as inactive in assay [14], in assay [15] and in assay [18].

Regarding `CC(=O)OC(C)(C)Cc1ccccc1`, the Potency result in assay [1], in [4], in [5], in [6], in assay [7] and in [9] was “inactive” throughout. Moreover, the molecule was classed as inactive in assay [2], in assay [3], in assay [8], in assay [10], in assay [13] and in assay [14]. Further, the outcome in [15] and in assay [18] was inactive.

For `O=c1[nH]c(=O)c2[nH]c(=O)[nH]c2[nH]1`, the activation is 3.02% [at 6.98 µM] in assay [1], 0.0515% [at 8.36 µM] in assay [5], 0.91% [at 8.39 µM] in [13] and 0.359% [at 7.01 µM] in assay [18]. The activity change, negative = cytotoxicity in [2] is 9.18% [at 6.97 µM]; in assay [3] it was -0.439% [at 8.39 µM]; in [9], -10.7% [at 8.39 µM]; in assay [14], 3.89% [at 6.97 µM]; in [20], -1.7% [at 14 µM]. In addition, the activity, negative = inhibition in assay [4] is 2.16% [at 8.39 µM]. Also, the viability change, negative = cytotoxic in assay [6] was -1.5% [at 8.39 µM]; in assay [8], -1.86% [at 8.39 µM]; in assay [10], -2.62% [at 8.39 µM]. The activity change, negative = inhibition in [7] was -3.23% [at 10.5 µM]. Further, the activation (H2AX phosphorylation) in [15] was 0.259% [at 14 µM].

On to `O=c1cc(O)c(Cl)c[nH]1`, for which the Potency result in assay [1], in [4], in assay [5], in assay [6], in assay [7] and in assay [9] was “inactive” in each case. Moreover, in assay [20], the Potency entry was “inactive”. For the same molecule, the call in [2], in [3], in [8], in [10], in [13] and in assay [14] was inactive. Further, the call in [15] and in [18] was inactive.

Regarding `Cc1ccccc1C(=O)N1CC/C(=N\OS(=O)(=O)O)c2ccc(Cl)cc21`, the Potency entry in [1], in assay [4], in assay [5], in assay [6], in assay [7] and in assay [9] was “inactive” throughout. Further, the Potency entry in assay [17] and in assay [16] was “inactive” throughout. The molecule was classed as inactive in assay [2], in assay [3], in [8], in assay [10], in [12] and in [13]. For the same molecule, the result in [14] and in assay [18] was inactive.
